# Bioassay records (PubChem BioAssay)
# Only some compounds are listed: those with a hit (about 3.3% of all), similar ones and a draw of the others.
# HCV inhibitor: qHTS Assay for Inhibitors of Hepatitis C Virus (HCV). hit rate 3.4% among 340,000. Huh7.5.1 HCVcc-Cre infection, luciferase reporter, 44 h. AID 651820, 2012. Potency, µM (highest dose often 41.8 µM), actives largely listed as inhibitors; active means well fitted inhibition curve with a large enough effect; inconclusive means small, poorly fitted or top-dose-only effect, or another doubt; inactive means no such curve, though single readings can be large or run the other way
#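 A cell-based infection assay in which seeded cells (1,000 per well) receive test compound after 4 h, are inoculated with HCVcc-Cre at approximately 0.5 moi, and are incubated 44 h before luminescence detection.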
# VACV Venus inh: qHTS for Stage-Specific Inhibitors of Vaccinia Orthopoxvirus: Venus Reporter Primary qHTS. Vaccinia virus Venus reporter expression, fluorescence. Potency, µM (series often up to 36.5 µM), hits mostly inhibitors. hit rate 0.46% among 330,000; calls by dose curve; tested in A549 cells; further: nearly all actives have a fitted effect of over 30% in size
# Vaccinia mCherry: qHTS for Stage-Specific Inhibitors of Vaccinia Orthopoxvirus: mCherry Reporter Primary qHTS; Vaccinia virus mCherry reporter infection, fluorescence; Potency, µM (series often up to 36.5 µM), actives largely listed as inhibitors; hit rate 0.63% among 310,000; AID 720579, 2013; calls by dose curve; tested in A549 cells; further: nearly all actives have a fitted effect of over 35% in size
# Numbers stand for hits; . = inactive; ? = inconclusive; / = not tested or not shown; [ ] = another dose, or the depositor's remark.
SMILES,HCV inhibitor,VACV Venus inh,Vaccinia mCherry
C[C@@]12C(=O)NCC(=O)N1[C@@H]1c3cc(Br)ccc3OC[C@@H]1[C@@H]2c1ccccc1,.,.,.
Cc1ccc(N(CCCCN2C(=O)c3ccccc3C2=O)C(=O)c2cccs2)cc1,.,.,.
CS(=O)(=O)c1ccc(C(=O)OCC(=O)Nc2ccc(OC(F)(F)F)cc2)cc1[N+](=O)[O-],/,.,.
Cc1ccc(C(=O)N2CCOc3ccc(CN4CCN(Cc5ccccn5)CC4)cc3C2)cc1,/,.,.
CCc1c(C)nc(SCc2nc(-c3ccccc3)no2)[nH]c1=O,/,.,.
Cn1c(-c2cccs2)[n+](C)c2ccccc21,11µM,.,.
O=C(O)c1cc2c(cc1NC(=O)C1CCCC1)OCCO2,.,/,/
CC(C)c1c(C(=O)NCc2cccnc2)cnn1-c1nccc(-c2ccccc2F)n1,/,.,.
Cc1cc(C)c(C)c(S(=O)(=O)NCc2ccncc2)c1C,7.08µM,.,.
Cc1onc(-c2ccccc2)c1C(=O)NN1CCOCC1,.,.,.
O=C(Nc1ccc(Cl)cn1)c1ccc(Oc2ccccc2)cc1,?,.,.
COc1ccc(-c2noc(-c3cccc(Cl)c3)n2)cc1OC,.[0.335 µM],.,.
COc1cccc(CNC(=O)C2CCN(c3nnc(-n4c(C)ccc4C)s3)CC2)c1,/,.,.
O=C(N/N=C/c1cc(Cl)ccc1O)c1cccnc1,5µM,?,?
CC(=Nc1ccc(O)cc1)c1sc2ccccc2c1O,13µM,.,.
O=C(c1cc2c(s1)-c1ccccc1S(=O)(=O)C2)N1CCCC1,.,.,.
CCCCCCCCCn1ccc(=N)cc1,0.0398µM,?,.
CCN1CCC(N(Cc2ccc3c(c2)OCO3)C(=O)Nc2cc(F)ccc2F)CC1,/,.,.
Cc1ccc2oc(C(Cl)(Cl)Cl)cc(=O)c2c1,?,?,11.2µM
O=S(=O)(NCC1CCCO1)c1ccc(NS(=O)(=O)c2ccc(F)cc2)cc1 (stereo not drawn),.,.,.
CNC(=O)COc1ccc(NC(=O)CCn2nc(-c3ccc(C)cc3)c3ccccc3c2=O)cc1,/,.,.
COc1ccc(C2=NO[C@@](CC(=O)O)(C(=O)Nc3ccc4c(c3)OCCO4)C2)cc1,.,.,.
C/C(=N\NC(N)=O)C1CC(Cc2ccccc2)C(=O)O1 (stereo not drawn),.,.,.
CC(C)(O)C#Cc1ccc(CN2CCc3nnc(CNC(=O)c4cccc(F)c4)n3CC2)cc1,/,.,.
O=[N+]([O-])c1ccc(Cl)c(S(=O)(=O)NCCc2ccccn2)c1,.,/,/
SMILES,HCV inhibitor,VACV Venus inh,Vaccinia mCherry
O=c1[nH]c(=O)n(C2CCCCC2)c(O)c1C1=Nc2ccccc2SC(c2ccc(Cl)cc2)C1 (stereo not drawn),/,.,.
COc1cc2c(cc1NC(=O)c1ccc(C(C)(C)C)cc1)CCCC2,?,.,10µM
O=C(O)c1ccccc1C(=O)Nc1cccc([N+](=O)[O-])c1,.,.,.
CCN(CC)C(=O)c1sc2c(c1C)c(=O)n(-c1ccc(Cl)c(Cl)c1)c(=O)n2Cc1cc(=O)n2c(C)cccc2n1,/,.,.
COc1ccc(NS(=O)(=O)c2ccc(N3CCCC3)c(NC(=S)Nc3ccc(SC(F)F)cc3)c2)cc1,22µM,.,?
CCCCNc1c(-c2cccc(-c3ccc(OC)cc3)c2)nc2cc(C)ccn12,11µM,?,?
Cc1noc(C)c1S(=O)(=O)N(C)C[C@H]1Oc2ccc(NS(=O)(=O)c3cn(C)cn3)cc2C(=O)N([C@H](C)CO)C[C@@H]1C,3.55µM,.,.
CCCCCNCc1cccn1C,.,.,.
Cc1ccc(S(=O)(=O)N(C)c2ccc(C(=O)Nc3ccc(C)cn3)cc2)cc1,5µM,.,.
CCOc1ccc(-c2nc(-c3ccc(OC)cc3)no2)cc1OCC,7.9µM,/,/
CO/N=C(\C(=O)N[C@@H]1C(=O)N2C(C(=O)OCOC(=O)C(C)(C)C)=C(/C=C\c3scnc3C)CS[C@H]12)c1csc(N)n1,/,.,.
O=C(CCc1nc2ccccc2c(=O)[nH]1)N1CCN(c2ccccc2Cl)CC1,11µM,/,/
c1ccc(OCCN2CCNCC2)cc1,.,.,.
COc1ccc(-c2cccc3c2OC(CNC(=O)c2ccccc2-n2cccn2)C3)nn1 (stereo not drawn),/,.,.
CC(=O)c1ccc(NC(=O)Cn2cc(S(=O)(=O)Cc3cccc(Cl)c3)c3ccccc32)cc1,/,.,.
CCN1CCN(C(=O)c2ccc3c(=O)n(Cc4ccccc4OC)c(=S)[nH]c3c2)CC1,11.2µM,/,/
C=CCn1c(=N)n(CC(=O)c2ccc(Br)cc2)c2ccccc21,.,.,.
COC(=O)c1cc(CNC(=O)c2cccc(N(C)C)c2)cc(NC(=O)c2ccccc2Cl)c1,/,.,.
CCN(CC)S(=O)(=O)c1cccc(C(=O)Nc2ccc(Cl)cn2)c1,3.55µM,/,/
OCC1O[C@@H](OC2C(O)C(CO)O[C@@]2(CO)O[C@@H]2OC(CO)C(O)C(O)C2O)C(O)C(O)C1O (stereo partly drawn),/,.,.
Cc1ccc(/C=C/C(=O)c2ccc(O)cc2)cc1,.,.,11µM
CCCC(=O)N1CCN(c2ccc(NC(=O)c3cccs3)cc2Cl)CC1,.,.,.
COc1ccc(CNC(=O)c2cc3oc4ccccc4c3n2C)cc1OC,/,.,.
CC(C)=CC(=O)Nc1cccc(S(=O)(=O)NC2=NCCCCC2)c1,.,/,/
O=C(NNC(=O)C1CCN(Cc2ccc(F)cc2Cl)CC1)Nc1ccc([N+](=O)[O-])cc1,11µM,/,/
SMILES,HCV inhibitor,VACV Venus inh,Vaccinia mCherry
CCOc1ccc(S(=O)(=O)N2CCCCC2)cc1NC(=O)C1COc2ccccc2O1 (stereo not drawn),10µM,.,.
CC(C)CCCC(C)NC(=O)c1cc(S(=O)(=O)N2CCCCC2)ccc1N1CCOCC1 (stereo not drawn),11.2µM,/,/
COc1ccc(-c2nc3sc(CCNS(=O)(=O)c4ccccc4)c(C)n3n2)cc1,/,.,.
CCc1ccc(CNC(=O)Cn2nc(C)n3c(cc4cc(C)ccc43)c2=O)cc1,/,.,.
COC(=O)c1ccc(CSc2nc3c([nH]c4ccccc43)c(=O)n2-c2ccc(F)cc2)o1,/,.,.
COc1ccc(/C=C2/Sc3ccc(C(=O)NCCCN4CCOCC4)cc3NC2=O)cc1OC,7.9µM,.,.
CCN(CC)S(=O)(=O)c1cccc(-c2nnc(SCCOc3ccccc3)o2)c1,?,.,.
O=C(N/N=C/c1ccccc1C(=O)O)c1cccc(S(=O)(=O)N2CCCCC2)c1,.,/,/
CCNc1nc(N2CCCC2)nc(N2CCCC2)n1,11µM,.,.
Cc1cccc(NC(=O)NCC2CCN(c3ccc(S(=O)(=O)N4CCOCC4)cc3)CC2)c1,?,.,.
Cc1ccc2cc(CN(C)C(=O)c3cccc(Cl)c3)c(=O)[nH]c2c1,/,.,.
